S aureus helic: S. aureus DNA helicase inhibition; 120,000 tested, 0.05% active; inhibition, % (test concentration not listed); purified S. aureus helicase, fluorescence unwinding assay; in the data active = inhibition above about 25%, passing the limit was not always enough
Sa growth inh: inhibitors of Staphylococcus aureus growth at 42 °C | S. aureus RN4220 growth, OD600, 20 h; stronger effect = lower value | 170,000 tested, 0.53% active | AID 720641 | relative growth, % (no concentration beside the values);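 active = relative growth at most 50% at the other temperature and 20+ points below 30 °C, or under 10% at both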
A number is an active result; . = inactive; / = no result given. Many of the other results were omitted from the sample, so hits are more common in it than they were.

SMILES	S aureus helic	Sa growth inh
CC(C)N(CC(=O)c1cccs1)Cc1ccccc1	.	-1.0
Nn1c(SCc2cc(=O)oc3cc(O)c(O)cc23)nnc1-c1ccncc1	.	.
CC1(C)CC(=O)C=C(Nc2ccc(N3CCOCC3)cc2)C1	.	.
C[N+]1(CC(=O)OCCCC2CCCCC2)CCCCC1	.	.
Cc1ccc2c(c1)N(Cc1cccc(C(F)(F)F)c1)C(=O)C(C)O2 (stereo not drawn)	.	.
O=S1(=O)C=C(Sc2nnnn2-c2ccccc2)c2ccccc21	.	-1.7
O=C(O)/C=C/C(=O)Nc1ccc2c(c1)OCCO2	/	.
Cc1cc(C(=O)CSc2n[nH]c(-c3cccs3)n2)c(C)n1-c1nccs1	.	.
CNC(=S)N1CCNC(=O)C1CC(=O)Nc1cc(Cl)ccc1C (stereo not drawn)	.	.
O=C(Nc1ccccc1Cl)c1ccccc1O	.	.
CCOC(=O)c1c(N)n(C(C)c2ccccc2)c2nc3ccccc3nc12 (stereo not drawn)	.	.
CCS(=O)(=O)c1oc(-c2ccc(F)cc2)nc1S(=O)(=O)c1ccc(Br)cc1	/	.
N#CSc1cnc(NC2CCCCC2)s1	.	5.0
O=C(O)Cc1coc(-c2ccc(F)cc2)n1	.	.
Cc1ccc(S(=O)(=O)C(=O)Nc2cccc3nsnc23)cc1	.	.
CCOC(=O)N1CCN(C(=O)COC(=O)C2=C(Nc3ccccc3)OCC2=O)CC1	.	.
C(=Nc1cccnc1)c1ccccc1	.	.
CC(=O)Nc1ccc(S(=O)(=O)N2CCC(C)CC2)cc1	.	.
CC(C)N(Cc1ccccc1)C(=O)c1cccs1	/	.
Cc1ccc(Cl)cc1N1CCN(C(=O)Cn2nc(C)c3sc4ccccc4c3c2=O)CC1	/	.
O=C(CNc1ccc(S(=O)(=O)N2CCCC2)cc1)N1CCc2ccccc21	.	.
CC(C)CNC(=O)c1ccccc1NC(=O)c1ccco1	.	.
O=C(Cn1c(COc2ccc(Cl)cc2)nc2ccccc21)NCc1ccco1	.	.
Oc1c(CN2CCOCC2)ccc2ccccc12	.	.
COc1ccc(CNCc2ccc(N(C)C)cc2)cc1	.	.
SMILES	S aureus helic	Sa growth inh
Cc1nc2c(C(=O)NCCc3ccccc3)c[nH]n2c(=O)c1Cl	.	.
CCC1(c2cccc(OC(=O)Nc3ccc(OC(F)(F)F)cc3)c2)CCCCN(C)C1=O (stereo not drawn)	/	4.2
COc1cc(OC)cc(-c2nnc(NC(=O)c3ccc(S(=O)(=O)N4COCC4(C)C)cc3)o2)c1	.	1.0
Oc1cccc(-c2nc3ccccc3[nH]2)c1	.	/
CCOC(=O)Cc1c[nH]c2ccccc12	.	.
CCCCCc1ccc(C(=O)CCN(C)C)cc1	.	-0.1
COc1cc(/C=N/NC(=O)c2cc(-c3cccn3C)n[nH]2)cc(OC)c1OC	.	-0.2
Cc1ccc(S(=O)(=O)N2CCN(C(=O)CSc3nnc(Cc4csc(C)n4)o3)CC2)cc1	.	.
Cc1oc2c(c1C(=O)NC1CCCC1)C(=O)c1ccccc1C2=O	.	3.9
CC(C)S(=O)(=O)c1oc(-c2cccs2)nc1S(=O)(=O)c1ccc(F)cc1	/	.
CC1SC(=N)N(c2ncc(Cc3ccccc3Cl)s2)C1=O (stereo not drawn)	.	-1.0
O=C(Nc1nnc(-c2ccccc2)o1)c1ccccc1	.	0.0
CCc1ccc(NC(=O)CC2C(=O)OCCN2CC)cc1 (stereo not drawn)	/	.
COC(=O)c1sc(N)c(C(=O)OC)c1CN1CCOCC1	.	.
COc1cc(OC)cc(-c2nnc(NC(=O)c3ccc(S(=O)(=O)N(C)c4ccccc4)cc3)o2)c1	.	-0.1
O=C(Nc1nnc(-c2cccs2)o1)c1ccccc1	.	/
CCNC(=O)N(CC)Cc1nc(-c2ccc(Cl)cc2)no1	.	.
CCOc1cccc(OCC)c2c(C)nc(C)c1-2	.	.
CCOc1ccc(OCCCCn2ccnc2)cc1	.	.
CN(Cc1ccccc1)S(=O)(=O)c1ccc(C(=O)Nc2nnc(-c3ccco3)o2)cc1	.	.
NCCN1C(=O)S/C(=C\c2ccc(Cl)c(Cl)c2)C1=O	.	-0.6
O=C(N/N=C/c1ccccc1)c1cc(-c2ccccc2)n[nH]1	.	.
CC(C)C(=O)Nc1cccc2nsnc12	.	1.2
CCn1c(SCc2cc(=O)oc3cc(O)ccc23)nc2ccccc21	.	.
COC(=O)C(CC(C)C)NC(=O)c1ccc(OC(C)=O)cc1 (stereo not drawn)	.	.
CCOC(=O)CCn1cc(F)c(=O)[nH]c1=O	.	.

Screening results from PubChem.
